The nature of assay [1]: NCI Yeast Anticancer Drug Screen. Data for the rad50 strain (AID 155).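 Further: 0% = growth of vehicle-only cultures of the same strain.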 The conditions noted are these: S. cerevisiae rad50 strain growth inhibition, active compounds read high. The method, boiled down: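 Cells are treated with compound, grown, and their growth is then scored against vehicle-only cultures of the same repair-deficient yeast strain.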
A short description of assay [2]: NCI Yeast Anticancer Drug Screen. Data for the mec2-1 strain (AID 157). The conditions noted are these: S. cerevisiae mec2-1 strain, active compounds read high. The method in brief: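 Test agents were screened against the mec2-1 yeast strain, with defined DNA repair or cell cycle alteration. Growth was scored as inhibition against vehicle-only controls.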
Assay [3] can be described thus: NCI Yeast Anticancer Drug Screen. Data for the sgs1 mgt1 strain (AID 161).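 Further: 0% = growth of cultures given vehicle only.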 The following applies: S. cerevisiae sgs1 mgt1 strain, active compounds read high. The method, boiled down:
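Genetically altered yeast, compound exposure, growth inhibition relative to vehicle.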

Assay [4] is described as follows: NCI Yeast Anticancer Drug Screen. Data for the cln2 rad14 strain (AID 165).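 Further: 0% = growth equal to vehicle treated cultures.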 The following applies: S. cerevisiae cln2 rad14 strain, active compounds read high. The method, boiled down: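 Growth of compound-exposed yeast (cln2 rad14 genotype) measured and expressed as inhibition relative to vehicle.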
Assay [5] in a line: NCI Yeast Anticancer Drug Screen. Data for the bub3 strain (AID 167). The conditions noted are these: S. cerevisiae bub3 mutant strain, active compounds read high. The method, boiled down: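 Part of a panel of yeast mutants defective in DNA damage repair or cell cycle regulation. Each strain is grown with compound, and inhibition is calculated relative to solvent-treated cultures.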

A short description of assay [6]: NCI Yeast Anticancer Drug Screen. Data for the mlh1 rad18 strain (AID 175). The conditions noted are these: S. cerevisiae mlh1 rad18 strain growth inhibition, active compounds read high. The method, boiled down:
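In this whole-cell yeast screen, a strain with altered DNA damage repair is challenged with compound, and its growth is measured against matched vehicle-treated controls.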

Where [7] appears, read: at 5.0 µM (retest, dose inferred, filed as 0.5).
Setting [8] is: at 50.0 µM (retest, dose inferred, filed as 5.0).

About 79,000 compounds went through this panel and 15% of them were active in at least one assay; those are over-represented in the sample as a whole. Values without a mark were called inactive. The source made the active and inactive calls. No stated cut-off is given here; in the data, active means growth inhibition above about 70%; inactive means the rest.

Take `C#CC[As+](c1ccccc1)(c1ccccc1)c1ccccc1`: the growth inhibition in assay [1] (setting [7]) was 31%; in assay [1] (setting [8]), 98% (active); in assay [1] (at 50.0 µM) it was 88.4% (active); in assay [2] (setting [7]) it was 29%; in assay [2] (setting [8]) it was 99% (active); in assay [2] (at 50.0 µM), 91.8% (active). Further, the growth inhibition is 45% in assay [3] (setting [7]); 100% (active) in assay [3] (setting [8]); 92.5% (active) in assay [3] (at 50.0 µM); 37% in assay [4] (setting [7]); 95% (active) in assay [4] (setting [8]); 88.8% (active) in assay [4] (at 50.0 µM). Also, the growth inhibition in assay [5] (setting [7]) is 34%; in assay [5] (setting [8]), 99% (active); in assay [5] (at 50.0 µM), 91.2% (active); in assay [6] (setting [7]) it was 45%; in assay [6] (setting [8]), 98% (active); in assay [6] (at 50.0 µM), 88.9% (active).

On to `C[CH2][Sn]([Br])([CH2]C)[c]1ccccc1CN(C)C`, for which the growth inhibition in assay [1] (setting [7]) was 30%; in assay [1] (setting [8]) it was 76% (active); in assay [1] (at 50.0 µM), 46.2%; in assay [2] (setting [7]), 23%; in assay [2] (setting [8]), 69%; in assay [2] (at 50.0 µM), 65.5%. Further, the growth inhibition in assay [3] (setting [7]) is 9%; in assay [3] (setting [8]), 77% (active); in assay [3] (at 50.0 µM), 87.8% (active); in assay [4] (setting [7]), 34%; in assay [4] (setting [8]), 53%; in assay [4] (at 50.0 µM), 71.2% (active). The growth inhibition in assay [5] (setting [7]) was 11%; in assay [5] (setting [8]), 78% (active); in assay [5] (at 50.0 µM), 86.8% (active); in assay [6] (setting [7]) it was 22%; in assay [6] (setting [8]) it was 79% (active); in assay [6] (at 50.0 µM), 86.7% (active).

For `[C-]#[O+].[C-]#[O+].[Mo].[N-]=Nc1ccc([N+](=O)[O-])cc1.[c-]1[c-][c-][cH-][c-]1`, the growth inhibition in assay [1] (setting [7]) is -1%; in assay [1] (setting [8]) it was 69%; in assay [1] (at 50.0 µM) it was 93.7% (active); in assay [2] (setting [7]) it was -6%; in assay [2] (setting [8]) it was 55%; in assay [2] (at 50.0 µM), 21.3%. Moreover, the growth inhibition in assay [3] (setting [7]) was 2%; in assay [3] (setting [8]) it was 86% (active); in assay [3] (at 50.0 µM), 84.9% (active); in assay [4] (setting [7]), 9%; in assay [4] (setting [8]) it was 26%; in assay [4] (at 50.0 µM), 8.7%. Also, the growth inhibition in assay [5] (setting [7]) was -12%; in assay [5] (setting [8]) it was 71% (active); in assay [5] (at 50.0 µM), 4.95%; in assay [6] (setting [7]), 2%; in assay [6] (setting [8]), 75% (active); in assay [6] (at 50.0 µM), 79.3% (active).

These data come from PubChem BioAssay (NCI).
